The values below come from PubChem BioAssay (NCI).

Compounds without any hit were thinned out: in the full panel of roughly 83,000, 20% have a hit.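 How to read the values: 0–100, growth inhibition (40 = 60% inhibited); 0, no net growth; -100 to 0, cell death (-40 = 40% of starting cells died; -100 = all dead).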 Values without a mark were called inactive. Calls of active or inactive are those of the source. Rule for the calls: active = growth percent below 10; inactive = the rest.

Among the test systems are NCI-H23 lung; NCI-H226 lung; NCI-H322M lung; HOP-62 NSCLC; NCI-H460 lung; HOP-92 NSCLC; NCI-H522 lung; A549/ATCC NSCLC; 786-0 renal; COLO 205 colon.
Common to all, as to experiment: NCI-60 one-dose screen, 48 h (100 = growth as untreated, 0 = no growth, -100 = all killed)
Holding throughout (details): 10 µM unless noted

For `COc1ccc(-c2cc(=O)c3c(OC)c4ccoc4cc3o2)cc1`, the growth was 99.4% in the experiment on NCI-H23 lung; 95.5% in the experiment on NCI-H226 lung; 77.8% in the experiment on NCI-H322M lung; 108% with HOP-62 NSCLC; 73.7% in the experiment with NCI-H460 lung; 90.1% in the experiment on HOP-92 NSCLC. Further, the growth in the experiment on NCI-H522 lung was 82.4%; with A549/ATCC NSCLC it was 86.2%; in the experiment with 786-0 renal it was 116%; in the experiment with COLO 205 colon, 102%.
For `CCCSc1ccc2nc(NC(=O)OC)[nH]c2c1`, the growth in the experiment with NCI-H23 lung is 24%; in the experiment on NCI-H226 lung it was 23.2%; with NCI-H322M lung, 60.1%; in the experiment with HOP-62 NSCLC, 35.2%; in the experiment with NCI-H460 lung it was 6.79% (active); with HOP-92 NSCLC it was 33.6%. For the same compound, the growth was -35.7% (active) in the experiment with NCI-H522 lung, 16.5% in the experiment with A549/ATCC NSCLC, 31% in the experiment with 786-0 renal and 5.29% (active) with COLO 205 colon.
As for `C#Cc1cccc(NC(=O)c2ccccc2NC(=O)C=C)c1`, the growth with NCI-H23 lung is 97.1% [8.25 µM]; with NCI-H226 lung it was 97.6% [8.25 µM]; with NCI-H322M lung, 101% [8.25 µM]; with HOP-62 NSCLC, 92.9% [8.25 µM]; with NCI-H460 lung it was 103% [8.25 µM]; with HOP-92 NSCLC it was 92.8% [8.25 µM]. The growth with NCI-H522 lung is 80.5% [8.25 µM]; in the experiment with A549/ATCC NSCLC, 98.1% [8.25 µM]; in the experiment on 786-0 renal it was 89.9% [8.25 µM]; in the experiment on COLO 205 colon, 109% [8.25 µM].
In the case of `CC1(C)CC[C@]2(C(=O)Nc3ccccn3)CC[C@]3(C)C(=CC[C@@H]4[C@@]5(C)C/C(=C/c6cccnc6)C(=O)C(C)(C)[C@@H]5CC[C@]43C)[C@H]2C1`, the growth in the experiment with NCI-H23 lung was 35.9%; in the experiment on NCI-H226 lung it was 47.8%; in the experiment with NCI-H322M lung, 79.1%; in the experiment on HOP-62 NSCLC, 54.7%; with NCI-H460 lung, 10.6%; in the experiment with HOP-92 NSCLC it was 57.7%. In addition, the growth with NCI-H522 lung is 30.5%; in the experiment with A549/ATCC NSCLC, 27.3%; with 786-0 renal, 43.2%; in the experiment with COLO 205 colon it was 4.76% (active).
For `CCCCN(CCCC)CCCn1c(-c2ccccc2)ccc1-c1ccccc1`, the growth in the experiment with NCI-H23 lung was 52.9%; with NCI-H226 lung, 53.6%; with NCI-H322M lung, 86.7%; in the experiment with HOP-62 NSCLC it was 87.9%; with NCI-H460 lung, 67.7%; in the experiment on HOP-92 NSCLC, 44.7%. Further, the growth is 58.3% in the experiment on NCI-H522 lung, 76% in the experiment with A549/ATCC NSCLC, 72.7% with 786-0 renal and 61.3% with COLO 205 colon.
In the case of `CCOc1ccc(-n2nc(C(=O)Nc3ccccc3)nc2-c2cc(OC)c(OC)c(OC)c2)cc1`, the growth in the experiment on NCI-H23 lung is 66.6%; with NCI-H226 lung, 80%; with NCI-H322M lung, 67.6%; in the experiment with HOP-62 NSCLC it was 55.7%; in the experiment with NCI-H460 lung it was 27.9%; in the experiment with HOP-92 NSCLC, 46%. The growth in the experiment on NCI-H522 lung was 22.8%; in the experiment on A549/ATCC NSCLC, 41.4%; in the experiment with 786-0 renal it was 69.4%; with COLO 205 colon, 22.1%.
Consider `CC1=C[C@H]2c3c(c(O)c(O)c4oc5ccccc5c(=O)c34)[C@H](c3cc(O)c(O)c4oc5ccccc5c(=O)c34)[C@H]2C(C)(C)C1`, for which the growth with NCI-H23 lung is -4.58% (active); in the experiment on NCI-H226 lung it was -14.4% (active); with NCI-H322M lung, 18.7%; in the experiment with HOP-62 NSCLC, -9.58% (active); in the experiment with NCI-H460 lung, -37.6% (active); in the experiment with HOP-92 NSCLC it was -5.31% (active). Also, the growth with NCI-H522 lung is -18.3% (active); in the experiment with A549/ATCC NSCLC it was -11.8% (active); with 786-0 renal it was -76.6% (active); in the experiment with COLO 205 colon, 10.7%.
Regarding `CS(=O)(=O)c1ccc(-n2nc(-c3ccc(Br)cc3)c3ccccc3c2=O)cc1`, the growth in the experiment on NCI-H23 lung is 95%; in the experiment with NCI-H226 lung, 100%; in the experiment on NCI-H322M lung, 109%; with HOP-62 NSCLC, 97.2%; in the experiment with NCI-H460 lung, 99.1%; in the experiment with HOP-92 NSCLC it was 85.7%. For the same compound, the growth with NCI-H522 lung was 97%; with A549/ATCC NSCLC, 97.9%; in the experiment with 786-0 renal, 121%; with COLO 205 colon, 103%.
In the case of `NCCNc1nc(Nc2ccc(-c3nc4ccccc4[nH]3)cc2)c2cn[nH]c2n1`, the growth is 57.9% in the experiment on NCI-H23 lung; 81.4% in the experiment with NCI-H226 lung; 98.9% with NCI-H322M lung; 97.5% in the experiment with HOP-62 NSCLC; 54.9% in the experiment with NCI-H460 lung; 60.4% with HOP-92 NSCLC. Further, the growth in the experiment on NCI-H522 lung is 16.6%; in the experiment with A549/ATCC NSCLC, 101%; with 786-0 renal, 93%; in the experiment with COLO 205 colon, 20.8%.
As for `Cc1nc(/N=C(\N)NC(=O)Nc2cccc([N+](=O)[O-])c2)sc1C`, the growth in the experiment with NCI-H23 lung is 81.8%; in the experiment with NCI-H226 lung it was 90.5%; with NCI-H322M lung, 93.7%; in the experiment with HOP-62 NSCLC it was 83.3%; in the experiment with NCI-H460 lung, 90.5%; in the experiment on HOP-92 NSCLC, 84.1%. For the same compound, the growth in the experiment with NCI-H522 lung is 49.2%; with A549/ATCC NSCLC, 89.1%; in the experiment on 786-0 renal it was 90.5%; with COLO 205 colon, 90.6%.
Take `CCNC(=O)Oc1ccc(/C(=C(\C)c2ccc(Cl)cc2)c2ccc(OCCN(CC)CC)cc2)cc1`: the growth was 65.6% with NCI-H23 lung; 76.7% in the experiment on NCI-H226 lung; 68.7% in the experiment with NCI-H322M lung; 54.6% in the experiment on HOP-62 NSCLC; 7.6% (active) with NCI-H460 lung; 57.9% in the experiment with HOP-92 NSCLC. The growth in the experiment on NCI-H522 lung was 55.4%; in the experiment with A549/ATCC NSCLC, 45.8%; in the experiment with 786-0 renal, 24.7%; in the experiment on COLO 205 colon it was -57.8% (active).
Regarding `CC(C)(C)CC(C)(C)c1ccc(OCCOCC[N+](C)(C)Cc2ccccc2)cc1`, the growth is 2.23% (active) in the experiment with NCI-H23 lung; 31.6% in the experiment with NCI-H226 lung; 47.7% with NCI-H322M lung; -56.7% (active) in the experiment on HOP-62 NSCLC; 1.33% (active) in the experiment on NCI-H460 lung; -58.7% (active) in the experiment with HOP-92 NSCLC. For the same compound, the results for the growth with NCI-H522 lung, with A549/ATCC NSCLC and in the experiment on COLO 205 colon were -44.9% (active), 25.5% and -86.5% (active), respectively.
As for `CC[C@@H]1O[C@H](O[C@@H](c2cnc[nH]2)[C@H](NC(=O)c2nc([C@H](CC(N)=O)NC[C@@H](N)C(N)=O)nc(N)c2C)C(=O)N[C@H](C)[C@H](O)[C@H](C)C(=O)N[C@@H](C(=O)NCCc2nc(-c3nc(C(=O)NCCCCN=C(N)N)cs3)cs2)[C@@H](C)O)[C@H](O[C@@H]2O[C@H](CO)[C@H](O)[C@H](OC(N)=O)[C@@H]2O)[C@H](C)[C@@H]1C`, the growth with NCI-H23 lung was 20.9%; in the experiment on NCI-H226 lung, 13%; in the experiment with NCI-H322M lung, 105%; in the experiment on HOP-62 NSCLC, 15.6%; in the experiment on NCI-H460 lung it was 12.5%; in the experiment on HOP-92 NSCLC, 11.4%. For the same compound, the figures for the growth in the experiment with A549/ATCC NSCLC, with 786-0 renal and with COLO 205 colon were 36.6%, 25.4% and 64.2%, respectively.
